PubChem BioAssay (Tox21)
Inconclusive results are not listed. Active and inactive are the calls of the source. Unless noted, calls come from the whole dose curve; as a rule, active = well fitted curve in the direction sought with a large enough effect in the repeat runs; inconclusive = weak or mixed curves; inactive = no such curve, though single readings can be large; an effect the other way counts as inactive or inconclusive.

Legend:
[1] = molecular target: Thyrotropin receptor (Homo sapiens) (UniProt P16473); assay: qHTS assay to identify small molecule antagonists of the thyroid stimulating hormone receptor (TSHR) signaling pathway (AID 1259385; calls by dose curve; note: nearly all actives have a fitted effect of over 20% in size)
Method in brief: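 Antagonist mode: compound-treated TSHR-expressing HEK293 cells were stimulated with 1.5 ng/mL TSH (final) in presence of Ro20-1724 for 30 min at RT. HTRF cAMP detection after 1 h; each compound tested at 15 concentrations, triplicate.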

[2] = molecular target: Progesterone receptor (Homo sapiens) (UniProt P06401); assay: qHTS assay to identify small molecule agonists of the progesterone receptor (PR) signaling pathway (AID 1346784; calls by dose curve; note: nearly all actives have a fitted effect of over 30% in size)
Method in brief: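 Using charcoal-stripped serum (2%) to limit endogenous steroids, PR-UAS-bla HEK 293T cells received compounds for 16 hr at 37C after 6 hr plating; beta-lactamase FRET fluorescence was recorded following 2 hr substrate loading at room temperature.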

[3] = molecular target: Progesterone receptor (Homo sapiens) (UniProt P06401); assay: qHTS assay to identify small molecule antagonists of the progesterone receptor (PR) signaling pathway (AID 1346795; active = well fitted inhibition curve with a large enough effect in the signal ratio in the repeat runs, not every such curve was filed as active; the % refers to the signal ratio)
Method in brief: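 Inhibition of R5020-induced (1 nM final) beta-lactamase reporter signal in PR-UAS-bla HEK293T cells was scored by FRET fluorescence after overnight (16 hr) compound treatment.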

[4] = qHTS assay to identify small molecule antagonists of the progesterone receptor (PR) signaling pathway - cell viability counter screen (AID 1346798); note: nearly all actives have a fitted effect of over 50% in size; note: potency is the fitted concentration of half-maximal effect; for activity change, negative = cytotoxicity: series mostly up to about 92 µM
Method in brief: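 ATP content as viability readout: CellTiter-Glo luminescence, 30 min room temperature, in PR-UAS-bla HEK293T cells after 16 hr compound/R5020 treatment at 37C and 5% CO2.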

[5] = qHTS assay to identify small molecule antagonists of the TGF-beta/Smad signaling pathway - cell viability counter screen (AID 1346824); note: nearly all actives have a fitted effect of over 50% in size
Method in brief: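 Cytotoxicity counter-screen run in the same wells as the beta-lactamase Smad reporter read: CellTiter-Glo luminescence after 30 min at room temperature. HEK 293T SBE-bla cells had 5 hr compound exposure at 37 C with TGF-beta1 (0.25 ng/mL stock).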

[6] = qHTS assay to identify small molecule agonists of the TGF-beta/Smad signaling pathway - cell viability counter screen (AID 1346829); note: top concentration of the series differs between compounds; nearly all actives have a fitted effect of over 45% in size
Method in brief: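 HEK 293T SBE-bla line, 5 hr compound exposure at 37 C, multiplexed CellTiter-Glo viability read by luminescence.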

[7] = qHTS assay to identify small molecule agonists of the TGF-beta/Smad signaling pathway (AID 1346859; active = well fitted activation curve with a large enough effect in the signal ratio in the repeat runs, not every such curve was filed as active; the % refers to the signal ratio; note: series mostly up to about 77 µM)
Method in brief: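 Stable Smad binding element-beta-lactamase HEK 293T cells; 5 hr compound exposure at 37 C under 5% CO2; 2 hr room-temperature substrate step; fluorescence excited at 405 nm, collected at 460 nm and 530 nm.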

[8] = molecular target: Thyrotropin-releasing hormone receptor (Homo sapiens) (UniProt P34981); assay: qHTS assay to identify small molecule antagonists of the thyrotropin-releasing hormone receptor (TRHR) signaling pathway (AID 1346877; active = well fitted inhibition curve with a large enough effect in the repeat runs, not every such curve was filed as active; note: series mostly up to about 51 µM)
Method in brief: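 Antagonist mode: after a 5 min room-temperature compound exposure, cells were stimulated with 1 nM (final) TRH. Dye-loaded TRHR-HEK293 cells were used, and calcium-dependent fluorescence was followed for 3 min, with 15-point titrations run in triplicate.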

[9] = molecular target: Thyrotropin-releasing hormone receptor (Homo sapiens) (UniProt P34981); assay: qHTS assay to identify small molecule agonists of the thyrotropin-releasing hormone receptor (TRHR) signaling pathway (AID 1346891; calls by dose curve;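 note: HEK293 cells expressing TRHR with calcium dye readout; series mostly up to about 58 µM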)
Method in brief: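 In 1536-format, 1500 TRHR-Hek293 cells per well grew 18 h, took up calcium dye for 2 h at 37 °C, received compound, and were read kinetically; 15-point titrations, triplicates.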

[10] = Human pregnane X receptor (PXR) small molecule agonists, qHTS cell viability counter screen (AID 1346977); note: nearly all actives have a fitted effect of over 50% in size
Method in brief: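 Readout is CellTiter-Fluor fluorescence from PXR-Luc HepG2 cells. Plated cells rested 5hr, then were treated with compounds for 24hr at 37C and 5% CO2, with reagent present during the last hour.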

[11] = Caspase-3/7 induction in HepG2 cells by small molecules, qHTS assay (AID 1346978); note: nearly all actives have a fitted effect of over 15% in size
Method in brief: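 Caspase-3/7 induction was measured by Caspase-Glo 3/7 luminescence (30 min, room temperature) after a 17 hr compound exposure of wild-type HepG2 cells seeded at 2,000 per well and pre-incubated 5 hr.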

[12] = Caspase-3/7 induction in CHO-K1 cells by small molecules, qHTS assay (AID 1346980); note: nearly all actives have a fitted effect of over 15% in size
Method in brief: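 Luminescent Caspase-Glo 3/7 read (30min, room temperature) quantified apoptosis induction. Cells were wild-type CHO-K1, treated with compound for 17hr at 37 C and 5% CO2.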

[13] = molecular target: Nuclear receptor subfamily 1 group I member 2 (Homo sapiens) (UniProt O75469); assay: Human pregnane X receptor (PXR) small molecule agonists, qHTS assay (AID 1346982); note: nearly all actives have a fitted effect of over 35% in size; note: potency is the fitted concentration of half-maximal effect
Method in brief: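 Agonist mode: luminescence from ONE-Glo after 24 h compound exposure at 37C in HepG2 cells carrying hPXR-responsive CYP3A4 luciferase, plated in charcoal-stripped serum medium 5 h beforehand.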

[14] = molecular target: Nuclear receptor subfamily 1 group I member 2 (Rattus norvegicus) (UniProt Q9R1A7); assay: Rat pregnane X receptor (rPXR) activation by small molecules, qHTS assay (AID 1346983); settings: rPXR luciferase reporter cells, One-Glo luminescence, 24 h; max activation: hits give high values; note: nearly all actives have a fitted effect of over 20% in size; note: potency is the fitted concentration of half-maximal effect
Method in brief: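 Luminescent readout (One-Glo luciferase, 30 min room temperature) followed 24 hr compound treatment at 37 C of rPXR cells plated 2,000 per well and preincubated 5hr; qHTS format with compounds delivered in DMSO.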

[15] = molecular target: Nuclear receptor subfamily 1 group I member 2 (Homo sapiens) (UniProt O75469); assay: CYP3A4 induction through human pregnane X receptor (PXR) by small molecules, qHTS assay (AID 1346984); note: nearly all actives have a fitted effect of over 40% in size
Method in brief: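 Read-out is luminescence after One-Glo addition, following a 3 hr, 37C incubation with Luciferin-IPA CYP3A4 substrate (3uM final). Before that, compounds were on DPX-2 cells (HepG2 co-transfected with PXR element plus CYP3A4-promoter luciferase) for 24 hr at 37C.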

[16] = molecular target: Nuclear receptor subfamily 1 group I member 2 (Homo sapiens) (UniProt O75469); assay: Human pregnane X receptor (PXR) activation by small molecules, qHTS assay (AID 1346985); note: nearly all actives have a fitted effect of over 40% in size; note: potency is the fitted concentration of half-maximal effect
Method in brief: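 DPX-2 cells (HepG2 co-transfected with a PXR response element and a CYP3A4-promoter luciferase construct) were seeded at 2,000 per well, rested 5 hr at 37C, then exposed to DMSO-dissolved compounds for 24 hr. Activation was read as luciferase luminescence.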

[17] = qHTS assay to identify small molecule agonists of the progesterone receptor (PR) signaling pathway - cell viability counter screen (AID 1346799; calls by dose curve; note: nearly all actives have a fitted effect of over 45% in size; note: potency is the fitted concentration of half-maximal effect)
Method in brief: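 Cytotoxicity in PR-bla HEK293T cells: 16 h compound, 37C; CellTiter-Glo added post-FRET read; luminescence after 30 min RT.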

[18] = Caspase-3/7 induction in CHO-K1 cells by small molecules, qHTS cell viability counter screen (AID 1346979); note: nearly all actives have a fitted effect of over 35% in size
Method in brief: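 To flag cytotoxic compounds, treated CHO-K1 wild-type cells were given CellTiter-Fluor at 16hr and read fluorescently after 1hr at 37C; the caspase-3/7 luminescence was measured in these same wells.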

[19] = qHTS assay to identify small molecule agonists of the estrogen receptor alpha (ER-alpha) signaling pathway in the presence of an antagonist - cell viability counter screen (AID 1259386); note: series mostly up to about 92 µM; nearly all actives have a fitted effect of over 30% in size
Method in brief: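 Compounds tested at 15 concentrations for 22 h at 37C alongside 10.0nM (final) ICI-182,780 antagonist, in VM7Luc4E2 cells grown in phenol red-free, charcoal-stripped medium. Viability read by CellTiter-Fluor fluorescence after 1 h reagent incubation.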

[20] = Caspase-3/7 induction in HepG2 cells by small molecules, qHTS cell viability counter screen (AID 1346981); note: series mostly up to about 92 µM; nearly all actives have a fitted effect of over 30% in size
Method in brief: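 CellTiter-Fluor fluorescence measured viability in the same wells used for Caspase-Glo 3/7. HepG2 (wild type) at 2,000 cells/well were pre-incubated 5 hr, dosed, and given reagent at 16 hr, with 1 hr further at 37C.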
% is set by controls: 0 for no effect and ±100 for the full control effect.

Sequence of Progesterone receptor (Homo sapiens) (P06401 whole entry, looked up): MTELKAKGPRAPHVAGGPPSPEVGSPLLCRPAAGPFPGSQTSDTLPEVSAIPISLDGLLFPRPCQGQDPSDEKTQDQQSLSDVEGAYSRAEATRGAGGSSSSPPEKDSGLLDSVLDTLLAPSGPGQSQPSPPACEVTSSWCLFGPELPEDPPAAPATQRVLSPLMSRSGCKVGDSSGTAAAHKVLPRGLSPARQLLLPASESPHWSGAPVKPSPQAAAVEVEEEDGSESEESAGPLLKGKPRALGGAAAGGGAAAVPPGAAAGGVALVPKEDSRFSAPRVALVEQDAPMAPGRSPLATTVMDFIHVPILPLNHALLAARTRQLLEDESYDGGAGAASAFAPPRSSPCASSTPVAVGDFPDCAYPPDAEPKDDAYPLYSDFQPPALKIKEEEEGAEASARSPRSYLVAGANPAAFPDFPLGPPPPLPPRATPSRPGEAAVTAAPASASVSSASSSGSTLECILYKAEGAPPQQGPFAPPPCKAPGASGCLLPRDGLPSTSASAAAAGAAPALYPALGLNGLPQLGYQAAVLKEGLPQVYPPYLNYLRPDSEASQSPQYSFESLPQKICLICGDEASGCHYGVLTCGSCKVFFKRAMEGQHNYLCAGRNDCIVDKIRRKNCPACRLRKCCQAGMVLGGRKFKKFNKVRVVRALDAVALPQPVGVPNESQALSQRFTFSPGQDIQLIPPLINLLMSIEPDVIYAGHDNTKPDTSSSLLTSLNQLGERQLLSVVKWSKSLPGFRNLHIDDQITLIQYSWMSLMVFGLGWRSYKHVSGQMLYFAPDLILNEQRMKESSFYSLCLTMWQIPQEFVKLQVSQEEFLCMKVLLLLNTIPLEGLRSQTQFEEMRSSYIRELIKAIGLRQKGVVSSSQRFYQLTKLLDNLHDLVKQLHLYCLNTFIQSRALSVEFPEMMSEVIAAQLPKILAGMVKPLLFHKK
Sequence of Nuclear receptor subfamily 1 group I member 2 (Homo sapiens) (O75469 whole entry, looked up): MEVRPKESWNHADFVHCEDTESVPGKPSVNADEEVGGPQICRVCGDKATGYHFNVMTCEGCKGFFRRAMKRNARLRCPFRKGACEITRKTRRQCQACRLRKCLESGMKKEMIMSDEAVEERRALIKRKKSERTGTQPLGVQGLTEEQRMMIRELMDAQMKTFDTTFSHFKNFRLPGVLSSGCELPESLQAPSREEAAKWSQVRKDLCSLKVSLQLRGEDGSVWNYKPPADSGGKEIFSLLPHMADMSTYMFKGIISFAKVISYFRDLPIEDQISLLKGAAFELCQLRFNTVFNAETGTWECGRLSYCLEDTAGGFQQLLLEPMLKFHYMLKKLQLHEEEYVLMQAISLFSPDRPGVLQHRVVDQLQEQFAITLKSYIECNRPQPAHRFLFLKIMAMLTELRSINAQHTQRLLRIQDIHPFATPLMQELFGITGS
Sequence of Nuclear receptor subfamily 1 group I member 2 (Rattus norvegicus) (Q9R1A7 whole entry, looked up): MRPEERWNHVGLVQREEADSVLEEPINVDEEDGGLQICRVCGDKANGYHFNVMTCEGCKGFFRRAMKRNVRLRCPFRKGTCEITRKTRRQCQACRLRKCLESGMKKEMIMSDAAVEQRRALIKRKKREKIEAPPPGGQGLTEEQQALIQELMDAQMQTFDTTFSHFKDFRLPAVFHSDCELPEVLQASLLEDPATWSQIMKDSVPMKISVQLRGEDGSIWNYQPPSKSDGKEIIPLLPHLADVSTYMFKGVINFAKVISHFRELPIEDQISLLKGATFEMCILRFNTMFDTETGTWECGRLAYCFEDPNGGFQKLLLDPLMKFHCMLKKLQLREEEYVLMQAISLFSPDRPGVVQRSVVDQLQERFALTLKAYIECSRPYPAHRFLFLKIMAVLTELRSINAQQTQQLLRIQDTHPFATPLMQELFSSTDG
Sequence of Thyrotropin receptor (Homo sapiens) (P16473 whole entry, looked up): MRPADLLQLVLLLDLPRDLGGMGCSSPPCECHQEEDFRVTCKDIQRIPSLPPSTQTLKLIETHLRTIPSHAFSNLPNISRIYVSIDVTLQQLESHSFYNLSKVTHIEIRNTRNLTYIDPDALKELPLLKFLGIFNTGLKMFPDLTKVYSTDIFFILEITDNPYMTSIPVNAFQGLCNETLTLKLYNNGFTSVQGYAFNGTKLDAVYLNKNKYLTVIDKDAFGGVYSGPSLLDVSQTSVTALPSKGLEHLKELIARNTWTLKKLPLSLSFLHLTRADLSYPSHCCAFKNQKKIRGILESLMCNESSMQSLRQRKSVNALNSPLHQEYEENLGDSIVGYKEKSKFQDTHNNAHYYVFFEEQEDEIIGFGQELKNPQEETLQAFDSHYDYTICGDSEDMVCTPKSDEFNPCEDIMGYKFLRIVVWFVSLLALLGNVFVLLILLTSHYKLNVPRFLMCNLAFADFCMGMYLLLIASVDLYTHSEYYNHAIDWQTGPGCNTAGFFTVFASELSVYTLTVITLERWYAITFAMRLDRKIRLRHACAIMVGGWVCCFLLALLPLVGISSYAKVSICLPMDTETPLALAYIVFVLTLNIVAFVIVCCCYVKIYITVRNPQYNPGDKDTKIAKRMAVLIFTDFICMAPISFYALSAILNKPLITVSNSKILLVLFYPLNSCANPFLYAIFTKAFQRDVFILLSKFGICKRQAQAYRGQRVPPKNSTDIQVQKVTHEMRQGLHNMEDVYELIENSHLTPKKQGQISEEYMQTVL
Sequence of Thyrotropin-releasing hormone receptor (Homo sapiens) (P34981 whole entry, looked up): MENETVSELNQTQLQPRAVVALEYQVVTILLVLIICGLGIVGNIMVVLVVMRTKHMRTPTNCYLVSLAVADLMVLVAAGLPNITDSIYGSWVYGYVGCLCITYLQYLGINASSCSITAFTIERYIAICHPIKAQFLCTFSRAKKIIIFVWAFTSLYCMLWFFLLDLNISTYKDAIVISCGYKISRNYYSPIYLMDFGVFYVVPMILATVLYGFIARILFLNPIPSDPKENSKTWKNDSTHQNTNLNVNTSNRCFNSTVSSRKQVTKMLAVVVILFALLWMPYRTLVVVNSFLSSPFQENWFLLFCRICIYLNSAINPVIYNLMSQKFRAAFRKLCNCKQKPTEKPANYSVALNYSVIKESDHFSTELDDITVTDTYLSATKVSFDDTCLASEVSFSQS

O=C(O)CCNC(=O)c1ccc(N=Nc2ccc(O)c(C(=O)O)c2)cc1
inactive: Potency [1] | Potency [2] | Potency [3] | Potency [4] | outcome [5] | outcome [6] | outcome [7] | outcome [8] | outcome [9] | Potency [10] | outcome [11] | outcome [12] | Potency [13] | max activation [14] -1.98% | Potency [15] | Potency [16]

COC(=O)CCCC(=O)O
inactive: Potency [1] | Potency [4] | Potency [17] | outcome [5] | outcome [6] | outcome [7] | outcome [11] | Potency [18] | outcome [12] | Potency [13]

CCCCCCOC(=O)c1ccccc1O
active: Potency [4] 24.3 µM | Potency [17] 30.6 µM
inactive: Potency [1] | outcome [19] | outcome [5] | outcome [6] | outcome [7] | outcome [8] | outcome [9] | Potency [10] | outcome [11] | Potency [18] | outcome [12] | outcome [20] | Potency [13]

CC(C)CCOC(=O)CC(C)C
inactive: outcome [19] | Potency [2] | Potency [3] | Potency [4] | Potency [17] | outcome [5] | outcome [6] | outcome [7] | outcome [8] | outcome [9] | Potency [10] | outcome [11] | Potency [18] | outcome [12] | outcome [20] | Potency [13]

Cn1ccc2cc3c(cc21)CCN3C(=O)Nc1cccnc1
inactive: activity change, negative = cytotoxicity [19] -5.2% [at 19 µM] | activation [2] 1.39% [at 19 µM] | activity change, negative = inhibition [3] -0.261% [at 18.9 µM] | activity change, negative = cytotoxicity [4] -18% [at 18.9 µM] | activity change, negative = cytotoxicity [17] 0.965% [at 19 µM] | viability change, negative = cytotoxic [5] 10.7% [at 15.8 µM] | activity change, negative = cytotoxicity [6] -1.62% [at 15.8 µM] | activation [7] 2.76% [at 15.8 µM] | activity, negative = inhibition [8] -16.1% [at 10.5 µM] | activation [9] -0.003% [at 11.8 µM] | caspase activation [11] 0.602% [at 19 µM] | activity change, negative = cytotoxicity [18] 5.05% [at 19 µM] | caspase-3/7 activation [12] -1.75% [at 19 µM] | activity change, negative = cytotoxicity [20] 1.32% [at 19 µM] | Potency [15]
active: Potency [13] 3.66 µM | Potency [14] 12.6 µM | Potency [16] 12.6 µM

C1COCCO1
inactive: outcome [19] | Potency [2] | Potency [3] | Potency [4] | Potency [17] | outcome [5] | outcome [6] | outcome [7] | outcome [8] | outcome [9] | Potency [10] | outcome [11] | Potency [18] | outcome [12] | Potency [13]

CCOC(=O)[C@H](CCc1ccccc1)N[C@@H](C)C(=O)N1CCC[C@H]1C(=O)O
inactive: Potency [1] | outcome [19] | Potency [4] | Potency [17] | outcome [5] | outcome [6] | outcome [7] | outcome [8] | outcome [9] | Potency [10] | outcome [11] | Potency [18] | outcome [12] | outcome [20] | max activation [14] -3.1%

CC(C)COC(=O)C(C)C
inactive: Potency [1] | outcome [19] | Potency [4] | outcome [5] | outcome [6] | outcome [7] | outcome [8] | outcome [9] | Potency [10] | outcome [11] | Potency [18] | outcome [12] | Potency [13]
